Source: PubChem BioAssay (NCI)
Compounds without any hit were thinned out: in the full panel of roughly 83,000, 20% have a hit.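 Cells were grown in 96-well plates and exposed to the test compound at a single concentration for 48 hours; results are reported as percent growth, with values below 10 considered active.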 Calls of active or inactive are those of the source.

Legend:
Assay in all cases: NCI-60 one-dose screen, 48 h (100 = growth as untreated, 0 = no growth, -100 = all killed)
Settings in all cases: 10 µM
[1] = system: NCI-H23 lung
[2] = system: NCI-H226 lung
[3] = system: NCI-H322M lung
[4] = system: HOP-62 NSCLC
[5] = system: NCI-H460 lung
[6] = system: NCI-H522 lung
[7] = system: A549/ATCC NSCLC
[8] = system: 786-0 renal
[9] = system: COLO 205 colon
[10] = system: DU-145 prostate

Measured: growth

COc1cc(/C=N/NC(=O)c2ccccc2Nc2cccc(C(F)(F)F)c2)cc(OC)c1OC
active: [5] -17.6% | [6] 4.06% | [10] -22.6%
inactive: [1] 45.3% | [2] 36.9% | [3] 47% | [4] 133% | [7] 15% | [8] 177% | [9] 54.4%

C#Cc1ccc(-n2c(/C=C/c3ccc(O)cc3)nc3ncccc3c2=O)cc1
inactive: [1] 82.8% | [2] 58.7% | [3] 86.4% | [4] 59.4% | [5] 92% | [7] 53.5% | [8] 62.6% | [9] 110% | [10] 81.8%
active: [6] 0.111%

FC(F)(F)c1ccc(-c2cnc(-n3cc(COCCN4CCCCC4)nn3)nc2NC2CCCCCC2)cc1
inactive: [1] 67.7% | [2] 78.7% | [3] 54.4% | [4] 52.4% | [7] 10.6% | [8] 51.1% | [10] 57.7%
active: [5] -68.3% | [6] -12.8% | [9] -93.4%

S=c1[nH]ccn1-c1c(Cl)cccc1Cl
inactive: [1] 100% | [2] 98.6% | [3] 102% | [4] 93.5% | [5] 101% | [6] 11% | [7] 28.9% | [8] 98.8% | [9] 115% | [10] 125%

COc1ccc2c(c1)N(CCO)C1=C(C(=O)OC1)C2c1ccc(OC)c(OC)c1 (stereo not given)
active: [6] -12.4%
inactive: [1] 46.1% | [2] 46.7% | [3] 61.3% | [4] 39% | [5] 16.9% | [7] 50.4% | [8] 42.2% | [9] 29.7% | [10] 55.6%

CCOC(=O)C(NC(=O)C(Cl)Cl)C(O)c1ccccc1 (stereo not given)
inactive: [1] 102% | [2] 93.1% | [3] 105% | [4] 82.8% | [5] 102% | [6] 122% | [7] 117% | [8] 129% | [9] 126% | [10] 102%

NC(=S)N=Nc1c(O)c2ccccc2c2ccccc12
inactive: [2] 94.2% | [3] 82.3% | [4] 29.8% | [5] 51.9% | [6] 44.8% | [7] 23.7% | [8] 101% | [9] 92.3%
active: [1] 6.64% | [10] -8.94%

CCCCCCNC(=O)Oc1ccc(/C(=C(/CC)Cc2ccccc2)c2ccc(OCCN3CCCCC3)cc2)cc1
inactive: [1] 91% | [2] 88.6% | [3] 91.4% | [4] 86.6% | [5] 73.4% | [6] 77.9% | [7] 76.7% | [8] 78.6% | [9] 51.4% | [10] 96.6%

CSc1cc(SC)ncn1
inactive: [1] 120% | [2] 107% | [3] 105% | [4] 108% | [5] 119% | [6] 100% | [7] 105% | [8] 103% | [9] 104% | [10] 115%

O=C(Nc1cccc(-n2cc(-c3ccncc3)c(-c3ccc(O)c(Cl)c3)n2)c1)c1cccc(C(F)(F)F)c1
inactive: [1] 41.9% | [2] 68% | [3] 47% | [4] 47.2% | [5] 17.2% | [6] 28.2% | [7] 16.1% | [8] 21.4% | [9] 98.8% | [10] 51.1%
